Tau FP inhib: qHTS for Inhibitors of Tau Fibril Formation, Fluorescence Polarization. Microtubule-associated protein tau (Homo sapiens), P10636. K18 P301L tau heparin fibrillization, Alexa594 FP, 6 h. Potency, µM (doses to about 57.7 µM), for inactives: top-dose activity, negative = inhibition, hits mostly inhibitors. 0.39% of 280,000 active. AID 1468, 2008; active means well fitted curve in the direction sought with a large enough effect; inconclusive means small, poorly fitted or top-dose-only effect, or another doubt; inactive means no such curve, though single readings can be large; an effect the other way counts as inactive or inconclusive; further: nearly all actives have a fitted effect of over 55% in size
Target sequence (P10636 561-689 P618L limits assumed): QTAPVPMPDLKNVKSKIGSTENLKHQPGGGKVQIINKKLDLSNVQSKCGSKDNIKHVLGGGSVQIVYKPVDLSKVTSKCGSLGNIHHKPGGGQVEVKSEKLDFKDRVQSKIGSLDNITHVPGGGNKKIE
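K18 P301L tau (15 uM unlabeled/0.24 uM Alexa 594-labeled, final) + compound + heparin 20 uM final; 100 mM NaOAc pH 7; 6 hr 37 C; ThT 30 uM final added, 1 hr RT; FP ex 555/em 632 nm.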
Tau fibril ThT: qHTS for Inhibitors of Tau Fibril Formation, Thioflavin T Binding | Microtubule-associated protein tau (Homo sapiens), P10636 | recombinant tau K18 P301L, heparin-induced fibrillization, ThT fluorescence | Potency, µM (highest dose often 57.4 µM), without a hit: at the top dose activity, negative = inhibition, usual class: inhibitors | 2.1% of 270,000 active; active means well fitted curve in the direction sought with a large enough effect; inconclusive means small, poorly fitted or top-dose-only effect, or another doubt; inactive means no such curve, though single readings can be large; an effect the other way counts as inactive or inconclusive; further: nearly all actives have a fitted effect of over 55% in size
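Fibril formation assay: tau K18 P301L at 15 uM with trace Alexa 594 label, heparin inducer 20 uM, pH 7 sodium acetate buffer, 37 C for 6 hr; endpoint ThT signal.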
ALDH1A1 block: qHTS Assay for Inhibitors of Aldehyde Dehydrogenase 1 (ALDH1A1); Aldehyde dehydrogenase 1A1 (Homo sapiens), P00352; Purified ALDH1A1, NADH fluorescence, propionaldehyde substrate; Potency, µM (doses to about 75.3 µM), for inactives: at the highest dose activity, negative = inhibition, actives largely listed as inhibitors; 7.3% of 220,000 active; AID 1030, 2008;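 further: plate controls were no enzyme wells and a reference inhibitor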
KDM4E inh: qHTS Assay for Inhibitors of Human Jumonji Domain Containing 2E (JMJD2E); Lysine-specific demethylase 4E (Homo sapiens), B2RXH2; JMJD2E catalytic domain, FDH-coupled NADH fluorescence (FDH is formaldehyde dehydrogenase); Potency, µM (highest dose often 57.1 µM), inactives show top-dose activity change, negative = inhibition, hits mostly inhibitors; 1.6% of 230,000 active; AID 2147, 2009;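 further: 0% = wells with enzyme and -100% = buffer wells without enzyme; nearly all actives have a fitted effect of over 50% in size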
HPGD inh: qHTS Assay for Inhibitors of HPGD (15-Hydroxyprostaglandin Dehydrogenase) | 15-hydroxyprostaglandin dehydrogenase [NAD(+)] (Homo sapiens), P15428 | purified HPGD, NADH fluorescence kinetic, PGE2 substrate | Potency, µM, for the others: at the highest dose activity change, negative = inhibition, hits mostly inhibitors | 4.3% of 150,000 active
Target sequence (P15428 whole entry, looked up): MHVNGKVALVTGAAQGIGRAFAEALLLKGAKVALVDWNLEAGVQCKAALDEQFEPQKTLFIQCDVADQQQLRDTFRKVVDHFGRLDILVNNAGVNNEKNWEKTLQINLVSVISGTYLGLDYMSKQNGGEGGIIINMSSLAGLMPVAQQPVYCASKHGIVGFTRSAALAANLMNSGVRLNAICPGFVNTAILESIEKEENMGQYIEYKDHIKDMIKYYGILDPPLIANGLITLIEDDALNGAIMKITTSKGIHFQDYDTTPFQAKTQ
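20 nM HPGD preincubated 15 min at room temperature with compound in 50 mM Tris-HCl pH 8, 0.01% Tween 20. Started with 1 mM NAD+ and 30 uM prostaglandin E2; NADH fluorescence (360/450 nm) read 5 times over 30-s intervals, last minus first.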
Tau fluor counter: Counterscreen qHTS for Inhibitors of Tau Fibril Formation, Fluorescence Polarization. Potency, µM (doses to about 57.7 µM), inactives show top-dose activity change, negative = decrease. tau K18 P301L (four-repeat tau fragment) Alexa594 fluorescence, heparin fibrillization. 0.93% of 280,000 active; active means well fitted curve in the direction sought with a large enough effect; inconclusive means small, poorly fitted or top-dose-only effect, or another doubt; inactive means no such curve, though single readings can be large; an effect the other way counts as inactive or inconclusive; further: nearly all actives have a fitted effect of over 55% in size
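Human K18 P301L tau (15 uM unlabeled plus 0.24 uM Alexa 594-labeled, final) in 100 mM sodium acetate pH 7 was mixed with compound and 20 uM heparin and incubated 6 hr at 37 C.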
Numbers without * were called inactive; ? = inconclusive; . = no result given; [ ] = dose if it differs, or a comment. Only some compounds are listed: those with a hit (about 9.9% of all), similar ones and a draw of the others. Unless noted, the call rests on the fitted dose curve; in most records, active means well fitted inhibition curve with a large enough effect (not every such curve was filed as active); inconclusive means small, poorly fitted or top-dose-only effect, or another doubt; inactive means no such curve, though single readings can be large or run the other way. Unless noted, on the % scale 0 is the no-effect control and ±100 the full control effect; potency means the concentration at half of the fitted maximal effect.

SMILES | Tau FP inhib | Tau fibril ThT | ALDH1A1 block | KDM4E inh | HPGD inh | Tau fluor counter
O=S(=O)(NC1CCCC1)c1ccc(Br)s1 | 0% | 2% | 5% | 7% | 25µM* | -2%
Cn1c(=NC(=O)c2ccco2)sc2ccccc21 | 0% | ? | ? | ? | . | 7%
COc1ccc(C2=NCC(CSc3nnc(-c4ccc5c(c4)OCO5)o3)S2)cc1 (centres undefined) | -2% | ? | -16% | ? | 22µM* | -26%
CCOC(=O)C1(Cc2cccc(F)c2)CCN(C2CCOCC2)CC1 | -5% | -13% | -6% | -10% | . | -14%
COc1cc(O)c2c(c1)OC(C)(C)CC2=O | -5% | 4% | 3% | 4% | -11% | -4%
CCOC(=O)c1ccc(N2C(=O)CC(N3CCCC(C)C3)C2=O)cc1 (centres undefined) | -8% | -15% | 3.2µM* | -5% | -16% | -9%
CCCCC(=O)NC(=S)NNC(=O)CC | -8% | ? | 22µM* | ? | -12% | -6%
Cc1cc(-c2ccc3ccccc3c2)n2ncnc2n1 | 2% | -4% | ? | ? | . | 3%
CC(C)(C)NS(=O)(=O)c1ccc(Oc2ncc(C(F)(F)F)cc2Cl)cc1 | 1% | -23% | -5% | 1% | -5% | -21%
CCOC(=O)c1ccc(NC(=O)CSCCC(=O)O)cc1 | -1% | -13% | 32µM* | -1% | . | 2%
CCNC(=O)CC1C(=O)N(CC)C(=S)N1NC(=O)c1ccccc1 (centres undefined) | -4% | 1% | . | 4% | . | 7%
O=C(CCc1ccccc1)N1CCN(c2ccc(Cl)cc2)CC1 | 13% | ? | 4% | -1% | -8% | -5%
Cn1c(CN2CCCC2)nc2cc(NC(=O)COc3ccc([N+](=O)[O-])cc3)ccc21 | -3% | ? | -6% | -10% | -17% | -19%
N#Cc1ncc(-c2ccc3c(c2)OCCOCCOCCOCCOCCO3)nc1C#N | ? | 22µM* | 11% | 7% | -1% | -10%
COCCn1c(=S)[nH]c2cc(C(=O)NCCCN3CCOCC3)ccc2c1=O | -4% | 6% | 16µM* | -1% | -15% | 6%
O=C(O)CSCCc1ccccc1 | . | . | 12%[13.5 µM] | . | 2% | .
O=C1c2ccccc2C(=O)N1c1cccc(-c2csc(Nc3ccc4c(c3)OCO4)n2)c1 | ? | 8.9µM* | 7.1µM* | -8% | -17% | 7.9µM*[quencher]
CCc1nn2cc(C(=O)c3cc(Cl)ccc3O)cnc2c1-c1ccc(F)cc1 | ? | ? | -8% | -1% | 16µM* | -29%
O=C(CCCOc1ccc(Cl)cc1Cl)NCC1CCCO1 (centres undefined) | -3% | 0% | ? | -3% | 11µM* | -1%
COc1ccc(C(=O)/C=C/c2ccc(N3CCCCC3)c([N+](=O)[O-])c2)cc1 | 12% | 7.9µM* | 4.5µM* | -3% | -15% | ?
C#CCNC(=O)C1=C[C@@H](c2ccc(C(F)(F)F)cc2)[C@H](CCCO)[C@@H](OCC)O1 | 6% | 8% | 7% | 6% | . | 5%
COc1cc(NC(=O)Cc2c(C(=O)O)c(C)cn2C)cc(OC)c1 | -2% | 0% | . | . | . | -6%
CCOC(=O)c1c(C)n(C(=O)c2ccco2)c(=O)n1C(=O)c1ccco1 | 3% | ? | 10% | -4% | 22µM* | -1%
